Laboratory results as given in the supplement of paper PMC10849652.
Targets with a hit are over-represented here; the source holds about 7,900 in all. About 0.6% of all pairs of compound and target were hits. Values without a mark were called inactive.

What was measured:
Test in all cases: log2 fold change, soluble protein after heating vs DMSO (PISA); higher = thermal stabilisation; K562 cells, 10 uM, 30 min; active = over 0.2 and 3.5 SD of the protein, either way, in both replicates (recomputed)
erlotinib = compound: C#Cc1cccc(Nc2ncnc3cc(OCCOC)c(OCCOC)cc23)c1 [erlotinib]
In short: (§1)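 K562 cells at 2×10^6 cells/mL were treated for 30 min with 10 μM compound, and aliquots were heated for 3 min over 48°C-58°C before pooling. Extraction used PBS with 0.5% NP-40 at 4°C, and soluble protein was the supernatant after 21,000xg for 90 min, measured by TMTpro 16plex LC-MS/MS with channel sums equalised. Thermal stability values, relative to control samples and from duplicates, are log2 fold changes.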

[1] = compound: C/C(=N\NC(=O)C1=CC(=CC=C1)S(=O)(=O)N2CCOCC2)/C3=C(C=CC(=C3)Cl)O
In short: as §1

[2] = compound: C1=CC(=C(C=C1Cl)C2=NC3=NC=CN=C3C(=N2)NC4=CC=NC=C4)F
In short: as §1

[3] = compound: C1=CC(=CC=C1C2=NC3=C(N2)C=C(C=C3)C(=O)N)OC4=CC=C(C=C4)Cl
In short: as §1

[4] = compound: C1=CC2=C(C=CC(=C2)/C=C\3/C(=O)NC(=NCC4=CC=CS4)S3)N=C1
In short: as §1

[5] = compound: C1=CC2=NC=CN=C2C=C1/C=C/3\C(=O)NC(=O)S3
In short: as §1

[6] = compound: C1=CC=C2C(=C1)C3=NNC4=CC=CC(=C43)C2=O
In short: as §1

[7] = compound: C1CCN(C1)C(=O)NC2=CC=CC(=C2)NC3=NC=C(C(=N3)NCCC4=CN=CN4)Br
In short: as §1

[8] = compound: C1CN(CCC1(CC2=CC=C(C=C2)Cl)N)C3=NC=NC4=C3C=CN4
In short: as §1

IRAK-1-4 Inhibitor I = compound: C1COCCN1CCN2C3=CC=CC=C3N=C2NC(=O)C4=CC(=CC=C4)[N+](=O)[O-] [IRAK-1-4 Inhibitor I]
In short: as §1

ibrutinib = compound: C=CC(=O)N1CCC[C@@H](n2nc(-c3ccc(Oc4ccccc4)cc3)c3c(N)ncnc32)C1 [ibrutinib]
In short: as §1

[9] = compound: CC(=O)c1cnc2ccc(-c3cc(Cl)c(O)c(Cl)c3)nc2c1N[C@H]1CC[C@H](CN(C)C)CC1
In short: as §1

[10] = compound: CC(C)(O)CC(=O)NCCn1ccc2ncnc(Nc3ccc(Oc4cccc(C(F)(F)F)c4)c(Cl)c3)c21
In short: as §1

[11] = compound: CC(C)C1=C2N=C(C=C(N2N=C1)NCC3=CC=CC=C3)NCCCCCCN
In short: as §1

pinometostat = compound: CC(C)N(C[C@H]1O[C@@H](n2cnc3c(N)ncnc32)[C@H](O)[C@@H]1O)[C@H]1C[C@@H](CCc2nc3cc(C(C)(C)C)ccc3[nH]2)C1 [pinometostat]
In short: as §1

[12] = compound: CC1=C(C(CC(=O)N1)C2=CC=C(C=C2)C(F)(F)F)C(=O)NC3=C(C=C4C(=C3)C=NN4)F
In short: as §1

[13] = compound: CC1=C(C2=C(C=C1)C(=O)C3=CC=CC=C3N2CCCN)C
In short: as §1

[14] = compound: C1=CC=C(C=C1)C2=NC(=C(N2)C3=CC=NC=C3)C4=CC(=C(C=C4)Cl)O
In short: as §1

ralimetinib = compound: CC(C)(C)Cn1c(N)nc2ccc(-c3[nH]c(C(C)(C)C)nc3-c3ccc(F)cc3)nc21 [ralimetinib]
In short: as §1

[15] = compound: CC(C)C[C@@H](C=O)NC(=O)[C@H](CC(C)C)NC(=O)[C@H](CC(C)C)NC(=O)OCc1ccccc1
In short: as §1

Sequence of UniProt Q99758 (Q99758 whole entry, looked up): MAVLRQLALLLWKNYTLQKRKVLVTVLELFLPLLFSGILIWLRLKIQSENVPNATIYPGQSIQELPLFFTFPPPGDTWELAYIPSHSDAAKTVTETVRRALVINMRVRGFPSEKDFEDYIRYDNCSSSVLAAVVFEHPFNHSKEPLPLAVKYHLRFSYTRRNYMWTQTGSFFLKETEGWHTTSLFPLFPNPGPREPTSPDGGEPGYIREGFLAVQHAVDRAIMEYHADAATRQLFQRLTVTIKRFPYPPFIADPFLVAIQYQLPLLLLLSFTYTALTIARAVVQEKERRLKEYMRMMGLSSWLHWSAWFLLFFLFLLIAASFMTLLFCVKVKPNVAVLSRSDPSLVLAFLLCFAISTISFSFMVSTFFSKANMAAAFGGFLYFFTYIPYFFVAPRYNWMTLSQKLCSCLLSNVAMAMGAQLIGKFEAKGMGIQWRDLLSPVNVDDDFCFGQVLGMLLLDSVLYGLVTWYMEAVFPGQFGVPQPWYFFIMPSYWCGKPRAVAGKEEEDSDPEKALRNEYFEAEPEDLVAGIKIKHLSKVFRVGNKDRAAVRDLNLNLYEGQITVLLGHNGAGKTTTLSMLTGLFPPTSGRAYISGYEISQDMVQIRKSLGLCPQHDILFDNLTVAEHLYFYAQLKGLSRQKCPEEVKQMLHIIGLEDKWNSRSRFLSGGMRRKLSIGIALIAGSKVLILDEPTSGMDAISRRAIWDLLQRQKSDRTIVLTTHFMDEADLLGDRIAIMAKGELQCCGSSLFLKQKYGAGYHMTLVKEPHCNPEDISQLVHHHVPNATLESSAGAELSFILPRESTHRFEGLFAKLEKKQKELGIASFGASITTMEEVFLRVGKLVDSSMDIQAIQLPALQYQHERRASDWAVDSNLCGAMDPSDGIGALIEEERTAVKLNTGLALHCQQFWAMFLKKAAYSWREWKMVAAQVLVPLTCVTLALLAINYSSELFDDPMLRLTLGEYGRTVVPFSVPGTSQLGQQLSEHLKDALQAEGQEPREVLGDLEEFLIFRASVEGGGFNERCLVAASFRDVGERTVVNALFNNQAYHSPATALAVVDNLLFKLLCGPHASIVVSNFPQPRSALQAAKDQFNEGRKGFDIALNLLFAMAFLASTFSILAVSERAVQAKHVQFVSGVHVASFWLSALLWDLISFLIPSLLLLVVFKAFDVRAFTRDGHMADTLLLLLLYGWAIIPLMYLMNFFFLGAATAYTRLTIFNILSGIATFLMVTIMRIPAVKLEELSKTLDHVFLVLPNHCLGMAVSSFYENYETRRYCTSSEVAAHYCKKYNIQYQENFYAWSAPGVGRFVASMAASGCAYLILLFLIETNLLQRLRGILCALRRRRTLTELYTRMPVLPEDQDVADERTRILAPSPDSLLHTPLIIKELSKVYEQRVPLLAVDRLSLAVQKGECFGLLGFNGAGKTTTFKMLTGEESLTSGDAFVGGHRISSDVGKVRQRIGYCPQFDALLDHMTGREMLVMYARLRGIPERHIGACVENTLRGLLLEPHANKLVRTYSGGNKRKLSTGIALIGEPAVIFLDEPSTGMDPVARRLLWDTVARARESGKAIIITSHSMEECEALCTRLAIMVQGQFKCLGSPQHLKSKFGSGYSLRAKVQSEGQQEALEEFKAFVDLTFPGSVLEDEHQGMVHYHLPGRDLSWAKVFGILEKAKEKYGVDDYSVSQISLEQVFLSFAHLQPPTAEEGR
Sequence of UniProt P15056 (P15056 whole entry, looked up): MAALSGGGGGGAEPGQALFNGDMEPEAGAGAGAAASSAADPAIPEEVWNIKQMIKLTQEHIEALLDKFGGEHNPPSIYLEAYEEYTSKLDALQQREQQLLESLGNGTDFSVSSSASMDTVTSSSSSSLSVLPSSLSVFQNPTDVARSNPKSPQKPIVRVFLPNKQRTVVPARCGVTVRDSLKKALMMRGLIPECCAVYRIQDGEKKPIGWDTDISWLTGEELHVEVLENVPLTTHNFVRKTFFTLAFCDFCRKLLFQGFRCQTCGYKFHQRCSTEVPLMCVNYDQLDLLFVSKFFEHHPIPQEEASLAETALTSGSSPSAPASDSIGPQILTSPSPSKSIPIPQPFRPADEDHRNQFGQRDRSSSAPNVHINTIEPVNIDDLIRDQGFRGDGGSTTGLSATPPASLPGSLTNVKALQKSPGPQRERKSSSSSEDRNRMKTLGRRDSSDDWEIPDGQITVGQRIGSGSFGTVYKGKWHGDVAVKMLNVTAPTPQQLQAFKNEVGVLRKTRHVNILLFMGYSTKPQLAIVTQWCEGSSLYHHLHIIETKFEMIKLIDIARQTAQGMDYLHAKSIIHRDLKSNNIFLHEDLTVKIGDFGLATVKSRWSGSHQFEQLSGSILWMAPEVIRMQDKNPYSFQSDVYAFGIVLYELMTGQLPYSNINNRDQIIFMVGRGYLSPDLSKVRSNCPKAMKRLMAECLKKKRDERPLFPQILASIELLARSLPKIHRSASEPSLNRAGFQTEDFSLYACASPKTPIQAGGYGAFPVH
Sequence of UniProt Q07960 (Q07960 whole entry, looked up): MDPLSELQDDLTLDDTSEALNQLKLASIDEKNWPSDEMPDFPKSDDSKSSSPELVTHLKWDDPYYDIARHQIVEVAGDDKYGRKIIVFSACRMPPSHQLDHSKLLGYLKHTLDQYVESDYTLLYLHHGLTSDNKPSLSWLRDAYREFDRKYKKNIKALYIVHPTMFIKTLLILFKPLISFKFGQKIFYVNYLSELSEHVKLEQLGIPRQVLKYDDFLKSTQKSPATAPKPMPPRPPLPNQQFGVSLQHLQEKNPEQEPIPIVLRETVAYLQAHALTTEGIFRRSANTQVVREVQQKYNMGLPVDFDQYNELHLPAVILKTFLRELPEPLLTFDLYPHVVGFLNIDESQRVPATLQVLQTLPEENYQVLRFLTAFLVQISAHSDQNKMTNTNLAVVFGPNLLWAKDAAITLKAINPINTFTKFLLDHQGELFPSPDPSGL
Sequence of UniProt Q9NSY1 (Q9NSY1 whole entry, looked up): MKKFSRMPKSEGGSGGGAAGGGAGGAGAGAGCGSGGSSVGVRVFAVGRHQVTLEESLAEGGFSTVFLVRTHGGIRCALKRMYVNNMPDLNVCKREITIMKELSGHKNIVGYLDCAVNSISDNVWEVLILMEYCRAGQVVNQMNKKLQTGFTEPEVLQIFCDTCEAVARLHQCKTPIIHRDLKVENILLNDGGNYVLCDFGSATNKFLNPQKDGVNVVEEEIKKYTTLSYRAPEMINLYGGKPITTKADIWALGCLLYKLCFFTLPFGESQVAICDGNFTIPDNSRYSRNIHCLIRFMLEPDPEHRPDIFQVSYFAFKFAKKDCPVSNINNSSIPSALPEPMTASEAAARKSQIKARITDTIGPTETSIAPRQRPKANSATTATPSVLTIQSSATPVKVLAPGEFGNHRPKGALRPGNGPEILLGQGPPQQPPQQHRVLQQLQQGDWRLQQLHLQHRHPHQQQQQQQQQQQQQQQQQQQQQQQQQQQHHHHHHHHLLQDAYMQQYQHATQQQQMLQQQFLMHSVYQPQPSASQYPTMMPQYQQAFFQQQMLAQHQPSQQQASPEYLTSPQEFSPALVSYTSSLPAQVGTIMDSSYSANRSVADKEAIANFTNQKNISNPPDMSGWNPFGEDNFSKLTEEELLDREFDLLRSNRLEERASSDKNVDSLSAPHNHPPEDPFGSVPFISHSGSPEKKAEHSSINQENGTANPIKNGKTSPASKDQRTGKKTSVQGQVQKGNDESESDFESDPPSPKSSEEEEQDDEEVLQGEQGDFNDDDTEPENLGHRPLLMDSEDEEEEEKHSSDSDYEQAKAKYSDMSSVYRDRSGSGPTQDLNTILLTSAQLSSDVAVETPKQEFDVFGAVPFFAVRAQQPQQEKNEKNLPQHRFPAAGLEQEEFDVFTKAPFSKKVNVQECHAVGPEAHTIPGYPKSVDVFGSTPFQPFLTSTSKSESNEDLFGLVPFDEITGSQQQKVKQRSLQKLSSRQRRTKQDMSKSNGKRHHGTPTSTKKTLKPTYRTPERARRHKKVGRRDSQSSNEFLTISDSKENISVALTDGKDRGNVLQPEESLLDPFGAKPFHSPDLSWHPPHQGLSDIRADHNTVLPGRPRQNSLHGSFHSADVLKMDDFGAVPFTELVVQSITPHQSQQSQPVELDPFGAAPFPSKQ
Sequence of UniProt P24666 (P24666 whole entry, looked up): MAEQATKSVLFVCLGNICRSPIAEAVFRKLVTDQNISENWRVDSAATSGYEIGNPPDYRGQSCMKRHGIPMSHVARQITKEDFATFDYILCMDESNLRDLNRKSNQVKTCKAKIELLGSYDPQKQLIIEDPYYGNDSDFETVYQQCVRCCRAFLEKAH
Sequence of UniProt Q96GS6 (Q96GS6 whole entry, looked up): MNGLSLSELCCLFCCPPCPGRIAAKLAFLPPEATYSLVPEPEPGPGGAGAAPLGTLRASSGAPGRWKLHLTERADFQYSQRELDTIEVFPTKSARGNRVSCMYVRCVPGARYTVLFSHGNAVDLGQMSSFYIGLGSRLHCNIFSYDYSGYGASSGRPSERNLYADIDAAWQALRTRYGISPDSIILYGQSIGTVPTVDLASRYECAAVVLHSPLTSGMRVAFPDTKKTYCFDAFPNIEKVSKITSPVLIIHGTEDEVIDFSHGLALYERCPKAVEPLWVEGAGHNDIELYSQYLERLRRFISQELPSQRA
Sequence of UniProt Q9BRQ8 (Q9BRQ8 whole entry, looked up): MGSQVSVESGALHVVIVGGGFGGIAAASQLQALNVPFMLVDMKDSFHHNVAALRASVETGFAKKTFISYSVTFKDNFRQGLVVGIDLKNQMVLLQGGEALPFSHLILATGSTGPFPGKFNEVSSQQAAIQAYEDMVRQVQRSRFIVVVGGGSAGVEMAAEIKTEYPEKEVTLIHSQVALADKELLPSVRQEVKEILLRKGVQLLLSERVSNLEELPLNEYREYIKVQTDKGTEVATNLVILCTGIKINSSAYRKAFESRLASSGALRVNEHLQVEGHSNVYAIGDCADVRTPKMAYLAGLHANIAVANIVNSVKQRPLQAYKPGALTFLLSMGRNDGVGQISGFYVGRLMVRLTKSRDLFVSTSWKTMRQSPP

Target	log2 fold change (erlotinib)	log2 fold change [1]	log2 fold change [2]	log2 fold change [3]	log2 fold change [4]	log2 fold change [5]	log2 fold change [6]	log2 fold change [7]	log2 fold change [8]	log2 fold change (IRAK-1-4 Inhibitor I)	log2 fold change (ibrutinib)	log2 fold change [9]	log2 fold change [10]	log2 fold change [11]	log2 fold change (pinometostat)	log2 fold change [12]	log2 fold change [13]	log2 fold change [14]	log2 fold change (ralimetinib)	log2 fold change [15]
ACP1 (UniProt P24666)	0.149	0.06	0.035	-0.066	0.224	-0.059	0.109	-0.001	-0.015	-0.027	-0.073	-0.083	-0.238	-0.071	0.107	-0.055	-0.087	–	–	–
AIFM2 (UniProt Q9BRQ8)	-0.038	0.045	-0.001	0.064	-0.025	-0.032	0.172	-0.045	0.064	0.011	-0.008	0	0.189	0.161	0.044	-0.062	0.021	0.041	-0.005	-0.061
ACOX3 (UniProt O15254)	0.158	-0.157	-0.068	0.007	-0.122	-0.026	0.071	0.153	0.054	0.095	0.035	-0.177	0.061	0.022	-0.021	-0.081	-0.051	–	–	–
BSCL2 isoform 4 (UniProt Q96G97)	-0.024	0.088	-0.016	0.052	0.06	-0.012	-0.045	0.045	-0.001	–	0.069	-0.109	0.003	-0.219	–	-0.122	0.023	–	–	–
ARL6IP4 (UniProt Q66PJ3)	0.041	0.06	-0.085	-0.01	-0.08	0	0.117	0.003	0.039	0.049	0.026	0.018	0	0.075	-0.03	0.064	0.049	-0.12	0.01	0.021
ACO2 (UniProt Q99798)	0.049	0.008	0.105	-0.014	0.077	-0.244 (active)	0.009	0.018	0.015	0.023	0.025	-0.016	-0.068	-0.058	-0.033	-0.049	0.076	0.036	-0.019	-0.022
ATF1 (UniProt P18846)	-0.058	0.244	0.129	-0.054	-0.221	0.023	0.039	-0.117	-0.024	–	-0.02	-0.02	-0.07	0.081	–	-0.04	-0.127	–	–	–
ACSL5 isoform 3 (UniProt Q9ULC5)	0.044	0.039	-0.021	0.028	-0.029	-0.011	0.047	-0.003	0.061	0.02	0.03	-0.017	0.014	-0.354 (active)	0.095	0.049	0.088	-0.007	-0.03	-0.001
BRAF (UniProt P15056)	0.031	0.057	0.034	0.007	0.08	-0.012	-0.054	-0.088	0.024	-0.025	0.002	–	–	-0.044	0.047	0.003	0.056	–	0.019	-0.031
ACVR1 (UniProt Q04771)	-0.101	-0.051	0.021	0.031	-0.021	–	0.136	-0.326	0.035	–	–	0.873 (active)	-0.158	0.06	–	–	0.127	–	–	–
BMP2K (UniProt Q9NSY1)	0.079	-0.16	-0.016	-0.024	0.178	-0.042	0.388 (active)	0.353	-0.061	0.003	0.071	0.559 (active)	-0.028	-0.027	-0.008	0.023	-0.009	-0.012	0.058	0.085
BTBD6 (UniProt Q96KE9)	0.407	-0.706 (active)	0.165	-0.188	0.016	-0.057	0.081	-0.19	0.185	–	0.136	0.145	-0.008	0.296	–	0.068	0.005	0.3	0.201	0.025
ASB6 (UniProt Q9NWX5)	-0.024	-0.603 (active)	-0.263	-0.067	0.184	-0.084	-0.032	–	–	0.106	-0.108	0.039	-0.274	-0.055	-0.031	0.059	–	0.101	0.343	0.069
ARHGAP1 (UniProt Q07960)	-0.039	0.014	0.025	0.021	0.038	0.021	-0.011	0.002	0.019	0.025	-0.014	-0.049	-0.014	0.162	0	-0.011	-0.014	0.021	-0.022	0.023
AGO1 (UniProt Q9UL18)	0.031	-0.061	0.05	-0.091	0.032	0.005	-0.08	-0.008	0.046	0.02	0.05	0.019	-0.001	-0.01	0.061	0.144	0.076	0.01	-0.023	0.07
ABCA3 (UniProt Q99758)	0.011	0.087	0.002	0.057	-0.027	-0.056	0.031	0.094	-0.034	-0.012	-0.051	-0.005	-0.096	-0.007	0.203	–	0.054	0.01	-0.096	-0.017
ABHD17A isoform 2 (UniProt Q96GS6)	0	-0.011	-0.028	0.223	0.035	0.042	0.008	-0.068	0.11	0.076	0.001	-0.042	-0.078	-0.126	0.079	-0.042	0.077	0.017	-0.034	0.062
